The list is not random: actives were taken first. Their share in the collection is about 18%.
HepG2 tox-1: kills HepG2 cells in TGF-b inhibitor counter-screen; HepG2 CAGA-GFP viability, ATP luminescence, 18 h; Potency, µM (series often up to 46.1 µM), without a hit: top-dose activity change, negative = cytotoxicity, most hits filed as cytotoxic; 410,000 tested, 0.76% active; AID 588856; also: potency is read from the fitted curve at half-maximal effect
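CellTiter-Glo luminescence gave cytotoxicity after 18 hours at 37 degrees C. The cells were HepG2 CAGA-GFP in 1% FBS DMEM, stimulated with 500 pg/mL TGF-beta after compound addition. %Activity was normalised to no-cell wells (complete cell-killing) and DMSO (no toxicity), and curves were fitted and classified.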
DT40 TDP1 no CPT: qHTS for Inhibitors of human tyrosyl-DNA phosphodiesterase 1 (TDP1): qHTS in cells in absence of CPT | DT40 Tdp1-/- hTDP1 cells, no CPT, ATP luminescence, 48 h | Potency, µM (titrated, usually from 46.2 µM), without a hit: at the top dose activity change, negative = growth inhibition, hits mostly inhibitors | 420,000 tested, 15% active; also: potency is read from the fitted curve at half-maximal effect; % is scaled to controls: 0 for no effect and ±100 for the full control effect; nearly all actives have a fitted effect of over 55% in size
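Growth kinetics read by CellTiter-Glo luminescence after ≥48 hr at 37 °C. Cells: DT40 Tdp1-/- stably carrying human TDP1, 400 per well, compound exposure in the absence of CPT (DMSO vehicle).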
TGFb SMAD3 inh: blocks TGF-b signaling. HepG2 CAGA-GFP TGF-b/SMAD3 reporter, GFP fluorescence, 18 h; TGF-beta stimulated, 500 pg/mL final. Potency, µM (top dose mostly 46.1 µM), for the others: at the highest dose activity, negative = inhibition, hits mostly inhibitors. 410,000 tested, 1.2% active. AID 588855; also: potency is read from the fitted curve at half-maximal effect; % is scaled to controls: 0 for no effect and ±100 for the full control effect; nearly all actives have a fitted effect of over 65% in size
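TGF-beta reporter screen: HEPG2 CAGA-GFP, 1% FBS, 500 pg/mL TGF-beta final, 18 h; per-cell GFP summed per well; curves fitted and categorized by class.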
IL1B secr inh: inflammasome signaling inhibition, IL-1 beta readout | THP-1 LPS/ATP IL-1B secretion, AlphaLISA, 16 h; active compounds read low | 360,000 tested, 4.7% active | activity change, % at 57.5 µM | AID 743279; in the data active = activity change below about -50%; inconclusive = mostly about -30% to -49%; also: % is scaled to controls: 0 for no effect and ±100 for the full control effect
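Secreted IL-1B measured by AlphaLISA bead assay after 16 h compound exposure of THP-1 cells; compounds (final up to 57.5 uM) added 1 h before LPS (250 ng/mL) and ATP (1.25 mM) stimulation; lower signal means less secretion.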
TDP1 cell CPT: growth inhibition of DT40 Tdp1-/-;hTDP1 cells with camptothecin (screen for TDP1 inhibitors); chicken DT40 Tdp1-/-;hTDP1 cells + 20 nM CPT, ATP luminescence, 48 h; Potency, µM (titrated, usually from 46.2 µM), inactives show at the top dose activity change, negative = growth inhibition, hits mostly inhibitors; 420,000 tested, 12% active; AID 686979; also: potency is read from the fitted curve at half-maximal effect; % is scaled to controls: 0 for no effect and ±100 for the full control effect; nearly all actives have a fitted effect of over 55% in size
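Chicken DT40 Tdp1-/- cells stably complemented with human TDP1 were seeded at 400 cells/well in medium containing 20 nM camptothecin, exposed to pin-transferred compounds, and grown at 37 °C for at least 48 hr. Viability was read as ATP luminescence.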
TDP1 inh: TDP1 (human) enzyme inhibition | AID 485290 | 350,000 tested, 0.28% active | Potency, µM (top dose mostly 130 µM), inactives show at the top dose activity change, negative = inhibition, usual class: inhibitors | Q9NUW8 | recombinant TDP1, AlphaScreen DNA substrate cleavage; also: potency is read from the fitted curve at half-maximal effect; % is scaled to controls: 0 for no effect and ±100 for the full control effect; nearly all actives have a fitted effect of over 40% in size
Target sequence (Q9NUW8 whole entry, looked up): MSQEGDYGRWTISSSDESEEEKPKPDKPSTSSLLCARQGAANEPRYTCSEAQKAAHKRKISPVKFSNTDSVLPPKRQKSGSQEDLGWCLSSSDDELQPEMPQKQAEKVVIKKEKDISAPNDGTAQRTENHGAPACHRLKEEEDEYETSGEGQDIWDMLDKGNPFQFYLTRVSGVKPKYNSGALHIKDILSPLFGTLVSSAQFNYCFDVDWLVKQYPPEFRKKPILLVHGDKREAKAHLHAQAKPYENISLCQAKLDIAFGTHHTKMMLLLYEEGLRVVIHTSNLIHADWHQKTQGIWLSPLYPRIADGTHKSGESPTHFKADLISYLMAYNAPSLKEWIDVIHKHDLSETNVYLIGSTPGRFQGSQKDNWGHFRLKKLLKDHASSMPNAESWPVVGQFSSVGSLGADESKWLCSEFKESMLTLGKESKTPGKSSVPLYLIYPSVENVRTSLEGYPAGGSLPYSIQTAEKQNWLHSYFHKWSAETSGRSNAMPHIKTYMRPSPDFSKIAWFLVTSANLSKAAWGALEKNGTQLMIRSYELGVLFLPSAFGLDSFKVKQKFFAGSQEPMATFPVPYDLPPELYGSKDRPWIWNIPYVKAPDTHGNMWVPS
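Recombinant human Tdp1 (E. coli-expressed, 1 nM final) preincubated with compounds 15 min at room temperature, then 5'-biotin/3'-phosphotyrosine-FITC DNA substrate (15 nM final) added for 5 min. AlphaScreen beads (10 ug/ml final) added 10 min; cleavage lowers signal.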
TGFb CAGA inh: TGF-b pathway inhibition, cherry-pick retest; Potency, µM (titrated, usually from 46.1 µM), without a hit: at the top dose activity, negative = inhibition, hits mostly inhibitors; 1,600 tested, 63% active; AID 720534; HepG2 CAGA-GFP TGF-b reporter, GFP fluorescence, 18 h; cells stimulated with TGF-beta, 500 pg/mL; shares compounds with TGFb SMAD3 inh; also: potency is read from the fitted curve at half-maximal effect; % is scaled to controls: 0 for no effect and ±100 for the full control effect; nearly all actives have a fitted effect of over 65% in size
HepG2 tox-2: counter-screen for TGF-b inhibitors: cytotoxicity in HepG2 cells | 1,600 tested, 27% active | shares compounds with TGFb SMAD3 inh | HepG2 CAGA-GFP viability, ATP luminescence, 18 h; cells stimulated with TGF-beta, 500 pg/mL | Potency, µM (series often up to 46.1 µM), without a hit: at the highest dose activity, negative = cytotoxicity, most hits filed as inhibitors; also: potency is read from the fitted curve at half-maximal effect; % is scaled to controls: 0 for no effect and ±100 for the full control effect; nearly all actives have a fitted effect of over 70% in size
CCL64 TGFb inh: blocks TGF-b signaling in CCL64 reporter cells; CCL64 CAGA-GFP reporter, TGF-b stimulated, GFP fluorescence, 18 h; shares compounds with TGFb SMAD3 inh; Potency, µM (series often up to 46.1 µM), for the others: at the highest dose activity, negative = inhibition, actives largely listed as inhibitors; 1,600 tested, 41% active; AID 720536; also: potency is read from the fitted curve at half-maximal effect; nearly all actives have a fitted effect of over 65% in size
COP TGFb inh: blocks TGF-b signaling in HepG2 COP reporter; shares compounds with TGFb SMAD3 inh; HepG2 COP-GFP TGF-b reporter, GFP fluorescence, 18 h; cells stimulated by added recombinant TGF-beta; Potency, µM (top dose mostly 46.1 µM), without a hit: at the highest dose activity, negative = inhibition, actives largely listed as inhibitors; 1,600 tested, 3% active; AID 720537; also: potency is read from the fitted curve at half-maximal effect; nearly all actives have a fitted effect of over 70% in size
Active calls of the source: *; i = inactive; u = inconclusive; x = not tested or not shown; ! = not active in a repeat; [ ] = another dose, or the depositor's remark. Unless noted, calls follow the shape of the dose curve; as a rule, active = well fitted curve in the direction sought with a large enough effect; inconclusive = small, poorly fitted or top-dose-only effect, or another doubt; inactive = no such curve, though single readings can be large; an effect the other way counts as inactive or inconclusive.

SMILES	HepG2 tox-1	DT40 TDP1 no CPT	TGFb SMAD3 inh	IL1B secr inh	TDP1 cell CPT	TDP1 inh	TGFb CAGA inh	HepG2 tox-2	CCL64 TGFb inh	COP TGFb inh
COc1cccc(-c2csc(NC3OC(=O)c4c3ccc(OC)c4OC)n2)c1 (centres undefined)	-23%	u	11µM*	-93*	u	-3%	21µM*	-24%	u	22%
Cc1cccc(C)c1-n1nnnc1C(c1cccs1)N1CCN(C/C=C/c2ccccc2)CC1 (centres undefined)	-29%	u	u	-15	u	x	u	-17%	21µM*	7%
CC(C)(C)c1ccc(Oc2ccc(NC(=O)C3CC=CCC3C(=O)O)cc2)cc1 (centres undefined)	-21%	6%	-13%	13	29%	x	x	x	x	x
COc1ccc(CCN2CC(C(=O)NCCN3CCOC3=O)CCC2=O)cc1 (centres undefined)	6%	18%	-10%	i	3%	4%[56.1 µM]	x	x	x	x
COc1ccc2[nH]cc(CCNc3cc(-c4ccccc4C(F)(F)F)ncn3)c2c1	x	u	x	x	u	6%[56.1 µM]	x	x	x	x
COCc1ccc(CN2Cc3ccccc3OC(c3ccccc3OC)C2)o1 (centres undefined)	x	-9%	x	x	-11%[9.04 µM]	x	x	x	x	x
COc1cccc(-c2cnc3c(NC=O)cc(-c4ccccc4Oc4ccccc4)cn23)c1	-17%	u	10µM*	11	u	x	12µM*	-20%	u	28%
CC[C@H]1OC(=O)C[C@@H](O)[C@H](C)[C@@H](O[C@@H]2O[C@H](C)[C@@H](O)[C@H](N(C)C)[C@H]2O)[C@@H](CCN2C[C@H](C)C[C@H](C)C2)C[C@@H](C)C(=O)/C=C/C(C)=C/[C@@H]1CO[C@@H]1O[C@H](C)[C@@H](O)[C@@H](OC)[C@H]1OC	x	-11%	x	x	-19%	x	x	x	x	x
O=C(CSC1=NCCS1)Nc1ccnc2ccccc12	-26%	9.2µM*	u	u	6.5µM*	-2%	10µM*	8%	-3%	-20%
Nc1ncnc2c(C3OC(CO)C(O)C3O)scc12 (centres undefined)	-86%	0.016µM*	-122%	-116*	0.012µM*	x	0.016µM*	0.073µM*	0.92µM*	42%
Cc1ccc(-c2n[nH]c(=O)c3ccccc23)cc1N	-5%	-23%	-16%	21	u	3%	x	x	x	x
COc1ccc(CN2C[C@H]3CCCN3c3cc(Br)ccc3S2(=O)=O)cc1	-20%	0.92µM*	10µM*	90	2.1µM*	1%[56.1 µM]	8.2µM*	-3%	u	-22%
CC1=C(C(=O)Nc2cccc(F)c2)C2(CCCCC2)OC1=O	-25%	u	-10%	x	u	3%	x	x	x	x
Fc1ccc(-c2cc(-c3nc(-c4ccccc4)no3)[nH]n2)cc1	2%	-27%	4%	x	-16%	11%	x	x	x	x
COc1ccc(C[C@@H]2OC3(C=CC(=O)C=C3)O[C@H]2Cc2ccc(OC)cc2)cc1	11µM*	0.37µM*	2.8µM*	-77*	0.41µM*	x	2.3µM*	2.6µM*	0.82µM*	u
COc1ccc(-c2nc(CS(=O)(=O)CC(=O)NC3CCC(C)CC3)c(C)o2)cc1 (centres undefined)	-3%	-18%	u	13	u	11%	x	x	x	x
Cc1cc(C)cc(NC(=S)NCCN(C2CCCCC2)C2CCCC2)c1	-59%	u	u	-3	u	0%	x	x	x	x
COc1cc(C(CC(=O)Nc2ccc(Br)cn2)N2Cc3ccccc3C2=O)cc(OC)c1OC (centres undefined)	-1%	u	9%	x	u	6%	x	x	x	x
Cc1cc2ccccc2cn1	-28%	-10%	-11%	x	-9%	x	x	x	x	x
O=C(c1ccc(Cl)cc1)C(CN1CCCC1)c1ccccc1 (centres undefined)	-115%	4.1µM*	7.9µM*	-98*	4.1µM*	x	3.7µM*	8.2µM*	2.6µM*	u
N=c1n(CCN2CCCCC2)c2ccccc2n1CC(=O)c1cccs1	-50%	21µM*	u	-76*	18µM*	-9%	41%	u	23µM*	50%
O=C(Nc1ccc(F)cc1)N1CCN(c2ncccn2)CC1	-53%	u	-9%	-6	1%	6%	x	x	x	x
COc1ccc(N2CCN(C(=O)COC(=O)c3nc(Cl)ccc3Cl)CC2)cc1	-17%	-3%	-3%	4	-13%	x	x	x	x	x
CC(NC(=O)C1CCCN1S(=O)(=O)c1ccccc1)c1ccccc1 (centres undefined)	-28%	u	u	16	u	x	u	7%	9%	1%
COc1cccc2sc(N3CCN(C(=O)c4cccs4)CC3)nc12	-15%	-24%	-20%	-14	u	-10%	x	x	x	x
CC(=O)N1c2ccccc2C(=O)C1N1CCN(c2cc(Cl)ccc2C)CC1 (centres undefined)	-39%	u	0%	x	u	3%	x	x	x	x
O=C1C=CC2(C=C1)O[C@H](Cc1ccccc1)[C@@H](Cc1ccccc1)O2	-120%	0.65µM*	4.5µM*	-100*	1µM*	x	3.3µM*	6.5µM*	1µM*	u
